Drawing on PubChem BioAssay (NCI), this text covers growth inhibition for 21 compounds.

Compounds without any hit were thinned out: in the full panel of roughly 79,000, 15% have a hit. Unmarked numbers belong to inactive results. Activity calls are given as the source filed them. Rule as the data show it: active = growth inhibition above about 70%; inactive = the rest.

The nature of experiment [1]: NCI Yeast Anticancer Drug Screen. Data for the rad50 strain (AID 155).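 Also: 0% = growth of vehicle-only cultures of the same strain.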 The settings on record: S. cerevisiae rad50 strain growth inhibition; at 50.0 µM; stronger effect = higher value. Put shortly:
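Relative growth inhibition (compound vs vehicle) was measured in yeast with a defined repair-gene alteration.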

Experiment [2] is described as follows: NCI Yeast Anticancer Drug Screen. Data for the mec2-1 strain (AID 157). Conditions: S. cerevisiae mec2-1 strain, at 50.0 µM, stronger effect = higher value. Put shortly: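 Vehicle-treated cultures served as reference for growth inhibition of compound-exposed mec2-1 yeast.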
Experiment [3] can be described thus: NCI Yeast Anticancer Drug Screen. Data for the sgs1 mgt1 strain (AID 161).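 Also: 0% = growth of cultures given vehicle only.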 Conditions: S. cerevisiae sgs1 mgt1 strain, at 50.0 µM, stronger effect = higher value. Put shortly: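 Test agents were incubated with a DNA-repair-mutant yeast strain. Growth was then read and compared against vehicle-treated controls.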
A short description of experiment [4]: NCI Yeast Anticancer Drug Screen. Data for the cln2 rad14 strain (AID 165).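 Also: 0% = growth equal to vehicle treated cultures.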 Conditions: S. cerevisiae cln2 rad14 strain, at 50.0 µM, stronger effect = higher value. Put shortly: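 Each compound was tested on cln2 rad14 yeast. Inhibition of growth was calculated against vehicle-exposed controls.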
Experiment [5] in a line: NCI Yeast Anticancer Drug Screen. Data for the bub3 strain (AID 167). The settings on record: S. cerevisiae bub3 mutant strain, at 50.0 µM, stronger effect = higher value. Put shortly: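 Screening used yeast with an engineered genetic alteration affecting cell cycle control. Compound-exposed cultures were compared with vehicle cultures, and reduced growth was taken as inhibition.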

Experiment [6] in a line: NCI Yeast Anticancer Drug Screen. Data for the mlh1 rad18 strain (AID 175). The settings on record: S. cerevisiae mlh1 rad18 strain growth inhibition; at 50.0 µM; stronger effect = higher value. Put shortly:
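Vehicle-treated cultures served as the reference for growth inhibition in a yeast strain carrying DNA damage repair alterations exposed to each compound.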

In the case of `Cc1ccc(C(C)C)cc1NC(=O)/C=C/c1ccccc1`, the growth inhibition in experiment [1] was 10.2%; in experiment [2], 36%; in experiment [3], 36.6%; in experiment [4], -15.2%; in experiment [5] it was 23.9%; in experiment [6], 55%.
As for `COc1cccc(N2C(Cl)C(=O)C2c2c[nH]c3ccccc23)c1` (stereo unspecified), the growth inhibition in experiment [1] was -31.4%; in experiment [2] it was -37.2%; in experiment [3], -47.6%; in experiment [4], -23.1%; in experiment [5], -28.9%; in experiment [6] it was -47%.
On to `CC(=O)Oc1ccc(=O)[nH]c1`, for which the growth inhibition in experiment [1] is 1.3%; in experiment [2], -11.9%; in experiment [3] it was 2.2%; in experiment [4] it was -18.4%; in experiment [5], 2.75%; in experiment [6], -48%.
Turning to `O=C(O)CO`, the growth inhibition in experiment [1] was -7.7%; in experiment [2], 3.05%; in experiment [3], -6.25%; in experiment [4], -1.25%; in experiment [5], -9.15%; in experiment [6] it was -29.1%.
Consider `CCOC(=O)Nc1cc([N+](C)(C)C)ccc1OCCOc1ccc([N+](C)(C)C)cc1`, for which the growth inhibition in experiment [1] is -0.4%; in experiment [2], 5.35%; in experiment [3] it was -8.4%; in experiment [4] it was -8.8%; in experiment [5], -1.65%; in experiment [6], 28.6%.
For `C[N+](C)([O-])CCNC(=O)c1cccc2cc3ccccc3nc12`, the growth inhibition in experiment [1] is -9.8%; in experiment [2] it was -8.9%; in experiment [3], -23.5%; in experiment [4] it was 4.3%; in experiment [5], 10.2%; in experiment [6], -46%.
With `CC(C)(Br)CS(=O)(=O)c1ccccc1`, the growth inhibition in experiment [1] is 38.1%; in experiment [2] it was 5.85%; in experiment [3] it was 29.1%; in experiment [4] it was -20.2%; in experiment [5], 14.1%; in experiment [6], 29.5%.
As to `COc1cc2cccc(N=Cc3cccc(OC)c3OC(C)C)c2cc1OC`, the growth inhibition in experiment [1] was -20.9%; in experiment [2] it was -13.2%; in experiment [3], 11.6%; in experiment [4], 16.1%; in experiment [5], -4.6%; in experiment [6], -8.6%.
For the compound `O=C1CC(c2ccc(Cl)cc2)C(=O)O1` (stereo unspecified), the growth inhibition in experiment [1] was -10.5%; in experiment [2] it was 12%; in experiment [3], 1.6%; in experiment [4] it was 3.2%; in experiment [5] it was -23.4%; in experiment [6], -15.1%.
On to `O=C1c2ccccc2C(=O)N1CC1CC(S(=O)(=O)c2ccccc2)=NO1` (stereo unspecified), for which the growth inhibition in experiment [1] is -1.8%; in experiment [2] it was -15.2%; in experiment [3], -0.4%; in experiment [4], -0.4%; in experiment [5] it was -7.6%; in experiment [6], 5%.
For the compound `Cc1ccc2c(c1)[nH]c(=S)n2/C=C1\C(=O)Oc2ccccc2C1=O`, the growth inhibition in experiment [1] was -43.8%; in experiment [2], -42.1%; in experiment [3], -44.4%; in experiment [4] it was -31.7%; in experiment [5], -42%; in experiment [6] it was -46%.
As to `Clc1ccc(N=C2CCCCC2)cc1`, the growth inhibition in experiment [1] was 12.4%; in experiment [2], -12.5%; in experiment [3], -0.2%; in experiment [4], 8.45%; in experiment [5] it was -18.2%; in experiment [6], 1.9%.
Consider `COc1cccc(C[n+]2cc([O-])on2)c1`, for which the growth inhibition in experiment [1] is -16.1%; in experiment [2] it was 26.1%; in experiment [3], -3.3%; in experiment [4], -27.5%; in experiment [5], 21.1%; in experiment [6] it was 18.4%.
For `N#Cc1c2c(n3c1[nH]c(=O)c1ccccc13)CCCC2`, the growth inhibition in experiment [1] is 24.4%; in experiment [2], 10%; in experiment [3] it was 23.9%; in experiment [4] it was 11.9%; in experiment [5], -2.8%; in experiment [6] it was 10.8%.
With `OCCN(CCO)c1ncnc2c1ncn2-c1ccc(CCCl)cc1`, the growth inhibition in experiment [1] is 5.3%; in experiment [2], -3.1%; in experiment [3], -2.85%; in experiment [4], 6.05%; in experiment [5] it was 19%; in experiment [6], 0.1%.
On to `C/C(=N\N(C)/C=N/S(C)(=O)=O)c1ccccc1`, for which the growth inhibition in experiment [1] is 7.85%; in experiment [2] it was 9.5%; in experiment [3], 24.5%; in experiment [4], 74.5% (active); in experiment [5], -2.9%; in experiment [6] it was -3.25%.
In the case of `CN(C)C=Nc1cccc2c1NSN2`, the growth inhibition in experiment [1] was 5.5%; in experiment [2], -6.4%; in experiment [3], -1.35%; in experiment [4], 29.1%; in experiment [5], 13.4%; in experiment [6] it was 33.1%.
`O=C(O)CNS(=O)(=O)c1ccccc1`: the growth inhibition in experiment [1] is -43.5%; in experiment [2], -7.7%; in experiment [3], -23.1%; in experiment [4], -24.6%; in experiment [5], -0.8%; in experiment [6] it was 6%.
Regarding `CCO[Si](CCCN)(OCC)OCC`, the growth inhibition is -37.5% in experiment [1]; -58.2% in experiment [2]; -36.2% in experiment [3]; 0.95% in experiment [4]; -22.1% in experiment [5]; -33.8% in experiment [6].
`CC(=O)CC(=O)ON(C)C(C)=O`: the growth inhibition was -8.85% in experiment [1]; 19.2% in experiment [2]; -15.8% in experiment [3]; 8.45% in experiment [4]; -14.3% in experiment [5]; -11.6% in experiment [6].
On to `c1ccc(CCc2ccccn2)nc1`, for which the growth inhibition in experiment [1] is 22.9%; in experiment [2] it was 0.8%; in experiment [3] it was -13.6%; in experiment [4], 7.2%; in experiment [5] it was 9.5%; in experiment [6], 1.45%.
